Screening data deposited in PubChem BioAssay by Buhrlage Lab, Dana-Farber Cancer Institute and Novartis Institutes for BioMedical Research (Cambridge, Mass).
OTUD3 block: inhibitors of human OTUD3 deubiquitinase | Q5T2D3 | purified OTUD3, Ub-rhodamine fluorescence, 2 h | inhibition, % at 25 µM | 47,000 tested, 0.7% active
USP10 inh: blocks human USP10 ubiquitin-rhodamine cleavage; Q14694; purified USP10, Ub-rhodamine fluorescence, 60 min; inhibition, % at 20 µM; 47,000 tested, 1.1% active
Target sequence (Q14694 whole entry, looked up): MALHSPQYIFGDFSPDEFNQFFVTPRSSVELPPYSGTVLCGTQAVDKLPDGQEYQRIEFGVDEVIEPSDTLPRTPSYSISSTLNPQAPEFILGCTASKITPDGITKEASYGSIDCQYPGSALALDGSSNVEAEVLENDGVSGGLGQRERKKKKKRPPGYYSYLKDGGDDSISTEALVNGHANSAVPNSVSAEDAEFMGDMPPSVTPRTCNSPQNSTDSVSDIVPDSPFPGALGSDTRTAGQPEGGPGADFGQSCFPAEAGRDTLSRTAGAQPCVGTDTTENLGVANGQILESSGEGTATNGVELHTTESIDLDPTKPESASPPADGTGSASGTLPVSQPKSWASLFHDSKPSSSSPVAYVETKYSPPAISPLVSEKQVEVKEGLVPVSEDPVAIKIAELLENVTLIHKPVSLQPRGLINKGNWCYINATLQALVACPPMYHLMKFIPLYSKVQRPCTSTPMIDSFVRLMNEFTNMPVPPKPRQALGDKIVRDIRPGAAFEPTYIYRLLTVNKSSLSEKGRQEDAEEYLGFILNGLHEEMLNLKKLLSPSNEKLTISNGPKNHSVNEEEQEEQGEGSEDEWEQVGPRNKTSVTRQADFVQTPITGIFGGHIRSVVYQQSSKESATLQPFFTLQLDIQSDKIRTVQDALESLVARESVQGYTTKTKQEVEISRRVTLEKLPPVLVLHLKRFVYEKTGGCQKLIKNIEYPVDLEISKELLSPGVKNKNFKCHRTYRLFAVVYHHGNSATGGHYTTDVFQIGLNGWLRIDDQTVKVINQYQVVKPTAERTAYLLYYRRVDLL
UCHL1 inh: inhibitors of human UCHL1 deubiquitinase. 47,000 tested, 0.2% active. P09936. inhibition, % at 20 µM. purified UCHL1, Ub-rhodamine cleavage fluorescence
USP8 block: inhibitors of human USP8 deubiquitinase. P40818. purified USP8, Ub-rhodamine cleavage fluorescence, 30 min. inhibition, % at 20 µM. 47,000 tested, 4.2% active
USP7 block: inhibitors of human USP7 deubiquitinase; Q93009; purified USP7, Ub-rhodamine cleavage fluorescence; inhibition, % at 20 µM; 47,000 tested, 0.3% active
Numbers without * were called inactive. Shown are actives, neighbours in structure and some others; about 4.9% of the full set was active somewhere. Cut-off read from the data, not from the text of the source: active = inhibition above about 30%; inactive = the rest.

SMILES	OTUD3 block	USP10 inh	UCHL1 inh	USP8 block	USP7 block
COc1ccc(S(=O)(=O)N2CCc3ccccc32)cc1C(=O)Nc1ccc2c(c1)NC(=O)C(C)O2 (stereo not drawn)	-8.3	34.7*	0.4	71.5*	3.9
O=C(Cc1ccccc1C(=O)O)Nc1cccc2ccccc12	-10.6	-5.6	-6.1	71.4*	-12.6
CN1[C@@H](CCC(=O)N2CCN(c3ccccn3)CC2)CNC(=O)[C@@H]2[C@H]1CCN2Cc1ccc(O)cc1	22.8	-1.7	17.2	72.7*	-13.6
O=C(NC1CCCC1)c1cccn1Cc1noc(-c2ccccc2)n1	8.9	2.8	6.1	32.3*	-9.9
CC(=O)c1ccc(NC(=O)C2CCN(c3cncnc3N3CCCC3)CC2)cc1	-8.4	0.7	1.0	-3.3	-12.1
O=C(c1snc2c(=O)n(Cc3ccccc3)c(=O)[nH]c12)N1CCCC1	5.1	-0.4	1.0	-0.3	-29.6
Cc1ccc2c(=O)c3c([nH]c2c1C)CCN(CC(=O)NCc1ccc2c(c1)OCO2)C3	-8.1	-2.9	-21.2	19.0	-34.8
Cc1ccc(C)c(S(=O)(=O)NCCn2cnc3ccccc32)c1	-14.1	-3.1	0.0	0.3	0.4
Cc1ccc(C(=O)NC(C(=O)OCC(=O)c2cc(C)n(-c3ccc4c(c3)OCO4)c2C)C(C)C)cc1 (stereo not drawn)	7.7	4.1	4.7	52.3*	6.7
Cc1cccc(OCC(=O)N(C)Cc2cc(=O)[nH]c3ccccc23)c1	13.3	1.3	0.9	30.1*	0.3
N#Cc1ccc(-c2ccc(OCC(=O)Nc3ccc4c(c3)OCO4)cc2)cc1	-2.7	6.9	0.2	43.3*	0.0
Cn1cc(NC(=O)Nc2cccc3ccccc23)c2ccccc21	-11.2	-11.5	6.7	88.6*	-5.4
CN1C(=O)c2cccnc2Sc2cc(NC(=O)Cc3cccc(F)c3)ccc21	-15.1	-1.8	-5.1	-1.6	-3.5
O=C(COc1ccc2c(c1)CCC2)Nc1ccccc1N1CCCC1=O	14.9	-1.5	3.4	2.8	-0.3
O=C(NCc1ccc(F)cc1)c1c(O)c2ccccc2[nH]c1=O	-8.0	8.7	-0.9	8.1	6.3
Cc1ccc(C(=O)Nc2ncn(CC(=O)Nc3ccccc3F)n2)cc1	6.1	0.8	2.0	-20.9	5.2
O=C(NCCc1nc(-c2ccc3c(c2)OCO3)n[nH]1)c1cccc(Br)c1	2.2	0.7	1.6	10.2	-0.1
CC(=O)Nc1ccc(NC(=O)c2ccc3c(c2)CC(c2ccccc2)OC3=O)cc1 (stereo not drawn)	0.0	21.9	1.0	33.8*	4.3
Cc1ccc(CNCc2cc3c(-c4ccc(F)cc4)nn(-c4ccccc4)c3[nH]c2=O)cc1	-25.1	-5.3	-45.4	44.9*	-18.8
CC(C)Cn1c(=O)c2nscc2n(CC(=O)Nc2ccc(F)cc2F)c1=O	14.5	-0.8	7.9	36.0*	-35.4
Cc1ccc(-n2ncc3c(O)c(C(=O)Nc4ccccc4F)c(=O)[nH]c32)cc1	14.0	18.4	1.7	83.3*	-14.2
CCCn1c(=O)c2sccc2n2c(CCC(=O)NC3CC3)nnc12	14.6	-0.1	0.0	22.5	5.6
COc1cccc(CNC(=O)c2ccc3c(c2)NC(=O)C2CCCN32)c1OC (stereo not drawn)	-20.0	-3.2	-0.6	70.3*	-2.1
CCn1nc(C)cc1C(=O)N1C[C@H](OCC2CC2)[C@H]2OCCC[C@H]21	-8.3	0.0	-4.6	-60.8	-7.7
Cc1nc(C2(NC(=O)c3ccoc3C)CCCC2)no1	7.9	-0.4	0.0	8.1	1.9
SMILES	OTUD3 block	USP10 inh	UCHL1 inh	USP8 block	USP7 block
Cc1nc(Nc2nncs2)cc(C2CCCN2C(=O)c2ccccc2)n1 (stereo not drawn)	-2.8	1.1	-5.0	4.5	-0.1
COC(=O)C1CCN(C(=O)CC[C@H]2CNC(=O)[C@@H]3[C@@H](CCN3Cc3ccccc3)N2C)CC1	-2.3	3.3	6.6	19.3	-20.3
CN(C)c1ccc(CNc2nn3c(-c4cccnc4)cnc3s2)cc1	40.2*	7.4	2.7	24.3	4.0
O=C(CSc1nnc2n(-c3ccccc3)c(=O)c3ccccc3n12)c1ccc(F)cc1	4.2	26.3	1.6	36.4*	8.5
O=C(CCCCCn1c(=O)c2sccc2n(CC(=O)c2ccc(Cl)c(Cl)c2)c1=O)NCc1ccc2c(c1)OCO2	19.0	46.1*	-1.8	89.3*	13.0
Nc1nnc(-c2cc(-c3ccco3)on2)o1	-0.7	5.2	1.4	-5.2	-0.8
Cc1ccc(NC(=O)c2ccc3nn(CC(=O)Nc4ccc(C)cc4C)c(=O)n3c2)cc1	-13.0	3.0	-4.3	52.7*	10.8
O=[N+]([O-])c1ccc(C(O)CN2CCN(Cc3ccccc3)CC2)cc1 (stereo not drawn)	8.1	0.6	79.1*	-96.5	0.0
CCc1ccc(S(=O)(=O)c2cn(CC(=O)Nc3ccccc3)c3ccccc3c2=O)cc1	-12.8	46.4*	-0.5	76.7*	22.5
COc1ccc2nc(NC(=O)c3cc4ccc5cccnc5c4[nH]3)sc2c1	6.4	32.7*	11.6	79.9*	21.6
CCc1ccc(OC(C)C(=O)Nc2ccc3nsnc3c2)cc1 (stereo not drawn)	-5.5	3.3	6.3	66.3*	-5.6
O=C(Nc1ccccc1)c1nnc(CCC(=O)N2CCN(c3ccc(F)cc3)CC2)s1	0.7	0.0	3.1	1.2	-1.1
O=C(COC(=O)c1cc2ccccc2cc1O)NCCc1ccccc1	8.1	14.6	0.7	42.2*	8.3
O=C(Cn1c(=O)c2sccc2n(CC(=O)OCc2ccccc2)c1=O)NCc1ccccc1Cl	5.8	19.1	4.6	20.8	10.6
CCOc1ccc(NC(=O)Cn2c(=O)n(CCCCC(=O)NCCc3ccccc3)c(=O)c3ccccc32)cc1	19.1	15.2	2.8	18.6	5.0
O=C(NC1CCCCC1)C(c1ccc(O)cc1)N(C(=O)C1COc2ccccc2O1)c1ccc(F)cc1 (stereo not drawn)	2.7	25.4	-3.1	-0.5	1.1
Cc1nc(C2CCCN2C(=O)c2ccnn2C)nc2c1CC(=O)N2Cc1ccc(F)cc1 (stereo not drawn)	-28.7	-5.7	1.6	40.3*	-7.9
CC(C)(C)CC(=O)N1CCc2cc(-c3csc(NC(=O)Cn4nnc5ccccc54)n3)ccc21	0.4	-4.9	-11.0	-7.3	-3.6
O=C(Cc1ccc2c(c1)OCCO2)Nc1ccc(F)cc1F	-6.5	-0.4	-0.4	1.0	0.1
Cc1ccc2c(c1)N(C)C(=O)c1cc(NC(=O)c3ccc(F)cc3)ccc1O2	15.7	40.1*	3.2	77.0*	20.3
COc1ccc(Cl)cc1NC(=O)COC(=O)c1cc2ccccc2oc1=O	-1.6	11.0	-0.3	70.4*	8.6
O=C(NCCc1ccccc1)c1ccc2c(=O)n(CCC3=CCCCC3)c(=O)[nH]c2c1	2.9	24.4	0.6	-0.1	5.1
CCc1ccccc1NC(=O)c1c(O)c2cnn(C)c2[nH]c1=O	-11.6	-0.3	-2.2	84.5*	-0.7
